Measured values as given in PubChem BioAssay (NCATS).
Results filed as inconclusive are left out. Values without a mark were called inactive. The source made the active and inactive calls. Calls follow the shape of the dose curve; as a rule, active = well fitted inhibition curve with a large enough effect; inconclusive = small, poorly fitted or top-dose-only effect; inactive = flat fitted curve, though single readings scatter. Starred links: 1 amine or outer side, 2 acyl side, 3 side chain; linkers in the order of their positions; H or OH if unused. Positions of bridges follow the written chain, without caps; N, C: chain ends. Non-standard residues stand in square brackets, D forms with d. Residues, ends and D or L forms follow the SMILES beside them. Chains are numbered I, II in the order given. Actinocin(9to1) = Cc1c2oc3c(C)ccc(C(=O)[*:1])c3nc-2c(C(=O)[*:2])c(N)c1=O; NMeV = CN[CH](C(=O)O)C(C)C; Sar = CNCC(=O)O

The compounds below were run on MCC-26 (assay: qHTS assay to identify novel small-molecules to repurpose for Merkel cell carcinoma treatment (AID 1296009; also: nearly all actives have a fitted effect of over 60% in size)). Settings: MCC and control cell lines, CellTiter-Glo viability, 72 h; series mostly up to 46 µM; activity change, negative = cytotoxicity: at the top concentration.
In short: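 Cells were incubated with compound for 72 hr at 37 degree celsius before CellTiter-Glo addition. Luminescence was normalized with no-cell wells as full cytotoxicity and DMSO as baseline.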
% is scaled to controls: 0 for no effect and ±100 for the full control effect; potency is read from the fitted curve at half-maximal effect.

Structure (SMILES) | activity change, negative = cytotoxicity | Potency
CC(=O)OCC(=O)[C@@]12N=C(C)O[C@H]1C[C@H]1[C@@H]3CCC4=CC(=O)C=C[C@]4(C)[C@@H]3[C@@H](O)C[C@@]12C | -3.19% | 
CN1[C@H]2CC(OC(=O)[C@@H](CO)c3ccccc3)C[C@H]1[C@H]1O[C@H]12 (some centres not stated) | -7.49% [at 16.1 µM] | 
C=C1CCC2[C@](C)(CO)C(O)CC[C@]2(C)C1CC=C1C(=O)OCC1O (some centres not stated) | 4.57% [at 92.7 µM] | 
NC1=N[C@H]2[C@H](CS[C@H]2CCCCC(=O)O)N1 | 1.91% [at 16.1 µM] | 
N#CNC(=NCCCCCCOc1ccc(Cl)cc1)Nc1ccncc1 |  | 0.0148 µM (active)
CN[C@H]1[C@@H](O)[C@@H]2O[C@@H]3O[C@H](C)CC(=O)[C@]3(O)O[C@@H]2[C@@H](NC)[C@H]1O | -0.0744% | 
COc1ccc(C(C)=O)c(O)c1 | 3.37% | 
N#CC(=C(O)c1ccc(Cl)cc1Cl)c1nc2cc(Cl)ccc2c(=O)[nH]1 | -4.73% | 
C[C@H](NCc1ccc2c(c1)nc(NC(=O)c1ccc(-c3cn[nH]c3)s1)n2CCc1ccccc1)C(C)(C)C |  | 10.5 µM (active)
O=C(C=CC#Cc1cccc(NS(=O)(=O)c2ccccc2)c1)NO |  | 18.7 µM (active)
C[C@](Cc1c[nH]c2ccccc12)(NC(=O)OC1C2CC3CC(C2)CC1C3)C(=O)NC[C@H](NC(=O)CCC(=O)O)c1ccccc1 (some centres not stated) | -1.22% | 
CN(N=O)C(=O)N[C@H]1C(O)OC(CO)[C@@H](O)[C@H]1O (some centres not stated) | -1.07% | 
Cc1c2oc3c(C)ccc(C(=O)NC4C(=O)NC(C(C)C)C(=O)N5CCCC5C(=O)N(C)CC(=O)N(C)C(C(C)C)C(=O)OC4C)c3nc-2c(C(=O)NC2C(=O)NC(C(C)C)C(=O)N3CCCC3C(=O)N(C)CC(=O)N(C)C(C(C)C)C(=O)OC2C)c(N)c1=O (configuration not stated) (I: TVP[Sar][NMeV] / II: TVP[Sar][NMeV]; ester I:1-I:C, II:1-II:C; linker I:N-II:N via Actinocin(9to1); configuration not given here) | -82.1% | 
CC(C)(C)[N+]([O-])=Cc1ccc(S(=O)(=O)O)cc1S(=O)(=O)O | 8.49% | 
Nc1cccc2c1C(=O)N(C1CCC(=O)NC1=O)C2=O (configuration not stated) | 9.87% | 
CC(C)OC(=O)[C@H](C)N[P@](=O)(OC[C@H]1O[C@@H](n2ccc(=O)[nH]c2=O)[C@](C)(F)[C@H]1O)Oc1ccccc1 | -0.17% | 
NC[C@H]1O[C@H](O[C@H]2[C@@H](O)[C@@H](O[C@H]3O[C@H](CO)[C@@H](O)[C@H](N)[C@@H]3O)[C@H](N)C[C@@H]2N)[C@H](N)C[C@H]1O | 1.46% | 
